Results taken from PubChem BioAssay AID1531 (NMMLSC, 2009).
Out of some 290,000 compounds screened, about 3,300 (1.1%) were called active. Only a selection was taken, and actives are over-represented in it overall. Values without a mark were called inactive. Cut-off read from the data, not from the text of the source: active = binding response below about 67% or above about 130%; inconclusive = no clear call, values can overlap the other calls; inactive = in between.

Each compound was assayed against Mitogen-activated protein kinase kinase kinase 2 (Homo sapiens) (UniProt Q9Y2U5) (assay: wildtype MEKK2 PB1-MEK5 interaction, increase or decrease – biochemical, multiplex bead flow cytometry, Alexa488-MEK5, primary screen (AID 1531)). Conditions: Alexa488-MEK5 binding to MEKK2 WT, at 10 µM, actives lie on both sides.
O=C1NC(=O)N(Cc2ccco2)C(=O)/C1=C\c1cccn1CCOc1ccccc1 gave a binding response (% of control) of 110%. In the case of COC(=O)N1C(c2ccccc2)C1c1ccccc1 (stereo not given), the binding response (% of control) is reported as 101%. CNCC(O)c1cc(F)c(OCc2ccccc2)c(OCc2ccccc2)c1F (stereo not given) was tested, and the binding response (% of control) was 141% (active). CCOP(=S)(OCC)C(O)CCCCCn1c(=O)c(F)cn(C2CCCO2)c1=O (stereo not given) gave a binding response (% of control) of 106%. Work on COC(=O)C1=C(c2cc3ccccc3o2)C[C@@H]2CC[C@H]1N2C(=O)NC1CCCCC1 yielded a binding response (% of control) of 101%. In the case of Cc1ccc2c(c1)=C/C(=C\c1c(O)[nH]c(=O)[nH]c1=O)C(=O)N=2, the binding response (% of control) is reported as 99%. Work on O=C1NC(=O)N(CCc2ccc(F)cc2)C(=O)/C1=C/C=C/c1ccccc1 yielded a binding response (% of control) of 97%. COc1ccc(-n2c(O)c(C(C)=Nc3ccc4c(c3)CCC4)c(=O)[nH]c2=O)cc1 gave a binding response (% of control) of 99%. With CCCCCCCCCCCCn1ccc(=N)cc1 the binding response (% of control) was 173% (active). In the case of O=C(O)COc1ccccc1/C=C1\C(=O)NC(=O)N(CCC2=CCCCC2)C1=O, the binding response (% of control) is reported as -4% (active). c1ccc(CCNC2CCCCCC2)cc1 was tested, and the binding response (% of control) was 101%. In the case of N#Cc1ccc(Cn2cc(C(=O)c3ccco3)c3ccccc32)cc1, the binding response (% of control) is reported as 98%. With CN(C)S(=O)(=O)c1cc(C(=O)N2CCC(C(=O)O)(c3ccccc3)CC2)ccc1Cl the binding response (% of control) was 106%. c1ccc(CC2CCCCN2)cc1 (stereo not given) showed a binding response (% of control) of 107%. COC(=O)C1=C(c2cc3ccccc3s2)C[C@@H]2CC[C@H]1N2C(=O)NCc1cccc2ccccc12 showed a binding response (% of control) of 93%.
